Test results taken from PubChem BioAssay (NCATS).
Records with an inconclusive call do not appear. Calls of active or inactive are those of the source. Calls come from the whole dose curve; as a rule, active = well fitted cell-killing curve with a large enough effect; inconclusive = small, poorly fitted or top-dose-only effect, or effect the other way; inactive = no such curve, though single readings can be large or run the other way.

Experiment: MultiTox-Fluor Cytotoxicity Assay - LYMP1-002 - Dead Cells (AID 960);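 note: cells exposed to compound for 16 h at 37 °C; 0% = DMSO and 100% = tetraoctylammonium bromide; nearly all actives have a fitted effect of over 60% in size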
Settings: LYMP1-002 lymphoblastoid cells, dead-cell protease fluorescence; series mostly up to 46.1 µM; cytotoxicity (dead cells): at the top concentration
Excerpt: NIH Chemical Genomics Center [NCGC]
NIH Molecular Libraries Screening Centers Network [MLSCN]
National Institutes of Environmental Health Sciences [NIEHS]
National Toxicology Program [NTP]
We have developed a 1536-well cell-based assay for quantitative high throughput screening (qHTS) against a number of cell lines to determine in vitro cytotoxicity of small molecules. This particular assay uses a human lymphoblastoid cell line (LYMP1-002) purchased from Coriell Institute.
NCGC Assay Protocol Summary:
The MultiTox-Fluor Cytotoxicity Assay (Promega) is a homogeneous method to simultaneously measure the relative number of live and dead cells in culture by detecting changes in cell membrane integrity. There are two fluorogenic peptide substrates in the assay reagent. Viable cells are determined when the cell-permeant substrate (GF-AFC) enters the cell and is cleaved by protease from live cells resulting in liberated fluorophore. This live-cell protease activity restricted to viable cells is proportional to cell number. The dead cells are determined by using fluorogenic cell-impermeant peptide substrate (bis-AAF-R110) which cleaved by dead cell proteases leaking from damaged cell membrane.
Using the MultiTox-Fluor Cytotoxicity Assay, the relative number of dead cells was measured in the lymphoblastoid cell line with complete culture medium following compound treatment for 16 hours. The assay was performed in opaque black Kalypsys 1536-well plates. In the screen, tetraoctylammonium bromide was used as positive control. Library compounds were measured for their ability to cause acute toxicity in the cell line, as reflected by an increase in dead cell protease activity, in a concentration-dependent manner. Data were normalized to the controls for basal activity (DMSO only) and 100% stimulation (15 uM tetraoctylammonium bromide). AC50 values were determined from concentration-response data modeled with the standard Hill equation.
qHTS protocol for MultiTox-Fluor Cytotoxicity assay
[Step] [Parameter] [Value] [Description]
1. Reagent; 5 uL; 2500 lymphoblastoid cells/well
2. Time; 5 hr; 37 C incubation
4. Controls; 23 nL; Tetraoctylammonium bromide 6.4pM to 92 uM
5. Time; 16 hr; 37 C incubation
6. Reagent; 5 uL; MuliTox-Fluor Assay reagent
7. Time; 60 min; Room Temperature
8. Detection; dead-cell fluorescence (Ex/Em=485/520); EnVision plate reader
Keywords: cytotoxicity, lymphoblastoid cell line, fluorescence, NTPHTS, NTPHTS_NCGC, NIEHS, EPA, DSSTox, MLSMR, MLSCN, NIH Roadmap, qHTS, NCGC

Row | Compound | cytotoxicity (dead cells)
1 | [O-]/[N+](=N\O)c1ccccc1 | 10.8% (inactive)
2 | CC(C)(C)c1ccc(OCC2CO2)cc1 (stereo not given) | 5.17% (inactive)
3 | O=C(O)c1cccc(Cl)c1Cl | 10.2% (inactive)
4 | Nc1cccc(N)c1 | 13.4% (inactive)
5 | C=CCOC(=O)COCCC(C)C | -0.131% (inactive)
6 | CCCCCCCCCCCCOCC1CO1 (stereo not given) | 15.9% (inactive)
7 | OC/C(Br)=C(\Br)CO | 9.44% (inactive)
8 | COC(=O)CCC(=O)OC | -17.6% (inactive)
9 | O=C(O)c1ccc(Cl)c(Cl)c1 | 23.2% (inactive)
10 | CC(C)CCOC(=O)/C=C/c1ccccc1 | 27.3% (inactive)
11 | CC/C=C1/OC(=O)c2ccccc21 | 6.2% (inactive)
12 | CCNc1ccccc1 | 14.1% (inactive)
13 | O=C(Cl)c1ccccc1[N+](=O)[O-] | 22.7% (inactive)
14 | CN(C)CCCCl | 0.67% (inactive)
15 | C=Cc1ccc(C=C)cc1 | -15.4% (inactive)
16 | Cc1ccc(C)cc1 | 0.543% (inactive)
17 | CCCCOCCOCCOCCCC | 1.22% (inactive)
18 | C=Cc1ccccc1C=C | -4.59% (inactive)
19 | O=c1[nH][nH]c(=O)c2cc([N+](=O)[O-])ccc12 | 0.722% (inactive)
20 | Cc1ccc2oc(=O)ccc2c1 | -10.7% (inactive)

Row | Compound | cytotoxicity (dead cells)
21 | O=[N+]([O-])c1cc(C(F)(F)F)ccc1Cl | -1.18% (inactive)
22 | COc1ccc(N)c(OC)c1 | -6.21% (inactive)
23 | COC(=O)CS | 1.62% (inactive)
24 | O=P(O)(OCc1ccccc1)OCc1ccccc1 | 2.13% (inactive)
25 | O=[N+]([O-])c1ccc(NCCO)c(OCCO)c1 | -0.593% (inactive)
26 | O=[N+]([O-])c1ccccc1CCO | 4.81% (inactive)
27 | CC(=O)OCc1ccco1 | -4.75% (inactive)
28 | Cc1cc(C)cc(O)c1 | 13.9% (inactive)
29 | NCCCCCCN | 5.15% (inactive)
30 | C=CC(=O)NC(C)C | 0.339% (inactive)
31 | CC(C)(C)OC=O | 17.4% (inactive)
32 | O=C(Cl)c1c(Cl)cccc1Cl | -11.7% (inactive)
33 | C1CCCC1 | 25.5% (inactive)
34 | Nc1cccc([N+](=O)[O-])c1 | 17.8% (inactive)
35 | FB(F)F | 8.48% (inactive)
36 | Cc1ccc(Br)cc1 | 11% (inactive)
37 | Nc1cccc(C(F)(F)F)c1 | 3.25% (inactive)
38 | Nc1ccc([N+](=O)[O-])c(N)c1 | -6.8% (inactive)
39 | O=C1OC(=O)c2cc([N+](=O)[O-])ccc21 | 39.2% (inactive)
40 | CCCCOCCOCCSC#N | 29.1% (inactive)
